HP1b chromo inh = HP1-beta chromodomain-methylated histone interaction inhibition; AID 540317; 0.56% of 390,000 active; Potency, µM (highest dose often 114 µM), inactives show top-dose activity change, negative = inhibition, usual class: inhibitors; P83916; AlphaScreen HP1-beta / biotin-H3K9me3 peptide binding; further: potency means the concentration at half of the fitted maximal effect; nearly all actives have a fitted effect of over 70% in size
Target sequence (P83916 whole entry, looked up): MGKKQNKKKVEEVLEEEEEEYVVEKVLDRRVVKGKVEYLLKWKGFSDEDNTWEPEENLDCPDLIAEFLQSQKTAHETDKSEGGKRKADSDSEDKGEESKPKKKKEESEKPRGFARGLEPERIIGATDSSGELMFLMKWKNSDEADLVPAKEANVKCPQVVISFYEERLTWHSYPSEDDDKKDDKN
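Compound inhibition of the preformed complex between 50 nM HP1-beta and 50 nM biotinylated H3K9me3 peptide was read by AlphaScreen. Buffer was PBS pH 7.4 with 0.01% Tween-20. Incubations ran 30 min at room temperature, with 10 ug/mL donor/acceptor beads.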
CtBP-E1A inh = blocks the CtBP interaction with E1A; 0.49% of 340,000 active; activity change, % (no concentration beside the values); AlphaScreen GST-E1A/His-CtBP binding, 1536-well; stronger effect = lower value; in the data active means activity change below about -65%; inconclusive means mostly about -30% to -63%; further: on the % scale 0 is the no-effect control and ±100 the full control effect
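Steps: dispense buffer (Tris pH 8.0, NaCl 300 mM, TCEP 1 mM, BSA, Tween 20); add 5X protein mix (GST-E1A, His-CtBP, 125 nM each); pin 23 nL compound; 2 h at 37 °C, dark; add 5X beads (50 ug/mL); 1 h; read.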
TDP1 block = inhibitors of human tyrosyl-DNA phosphodiesterase TDP1; recombinant TDP1, AlphaScreen DNA substrate cleavage; Potency, µM (top dose mostly 130 µM), without a hit: at the top dose activity change, negative = inhibition, actives largely listed as inhibitors; 0.28% of 350,000 active; AID 485290; further: potency means the concentration at half of the fitted maximal effect; on the % scale 0 is the no-effect control and ±100 the full control effect; nearly all actives have a fitted effect of over 40% in size
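Compounds were preincubated with Tdp1 (1 nM final) for 15 min at room temperature before substrate (15 nM final) started a 5 min reaction; beads (10 ug/ml final) were then added for 10 min before AlphaScreen detection.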
BAZ2B block = BAZ2B (human) inhibition; Q9UIF8; AlphaScreen BAZ2B-H3K14Ac peptide displacement; Potency, µM (highest dose often 114 µM), for the others: at the top dose activity change, negative = inhibition, actives largely listed as inhibitors; 4.4% of 360,000 active; AID 504333; further: potency means the concentration at half of the fitted maximal effect; on the % scale 0 is the no-effect control and ±100 the full control effect; nearly all actives have a fitted effect of over 60% in size
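Compounds, titrated to a top concentration of 110 uM, were incubated 30 min at room temperature with preformed BAZ2B/acetyl-K14 H3 peptide complex (50 nM each). Proximity signal was measured by AlphaScreen after 20 min with beads.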
Six1-Eya2 inh = blocks human Six1 binding to Eya2. Q15475+O00167. AlphaScreen GST-Six1/His-Eya2 binding, biochemical; stronger effect = lower value. activity change, % (concentration not given with the values). 0.56% of 360,000 active; in the data active means activity change below about -65%; inconclusive means mostly about -30% to -63%; further: on the % scale 0 is the no-effect control and ±100 the full control effect
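Compounds are tested against tagged Six1 and Eya2 proteins bridged by glutathione donor and nickel acceptor beads; after a one-hour incubation at 37 °C without light, AlphaScreen emission is recorded.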
JMJD2A Tudor = JMJD2A Tudor domain (human) inhibition | AID 504339 | AlphaScreen JMJD2A-Tudor / H3K4me3 peptide binding | Potency, µM (titrated, usually from 114 µM), for the others: at the top dose activity change, negative = inhibition, most hits filed as inhibitors | O75164 | 4.4% of 390,000 active; further: potency means the concentration at half of the fitted maximal effect; on the % scale 0 is the no-effect control and ±100 the full control effect; nearly all actives have a fitted effect of over 50% in size
* marks the source's active call; other numbers are inactive results; ? = inconclusive; nt = no result given; ! = not active in a repeat; [ ] = remark or other dose. Compounds with a hit are over-represented: about 5.3% of the library has one in this group of screens. Unless noted, the call rests on the fitted dose curve; in most records, active means well fitted inhibition curve with a large enough effect; inconclusive means small, poorly fitted or top-dose-only effect; inactive means no such curve, though single readings can be large or run the other way.

SMILES	HP1b chromo inh	CtBP-E1A inh	TDP1 block	BAZ2B block	Six1-Eya2 inh	JMJD2A Tudor
O=C(N/N=C/c1cc([N+](=O)[O-])ccc1O)c1cc(-c2ccccc2)nc2ccccc12	9%	-27	2%	32µM*	?	?
COc1cc(/C=N/N=C2/SCC(=O)N2c2ccc(O)cc2)ccc1O	-10%	0	1%	-10%	-3	8.9µM*
COc1ccc(Cc2nc3ccc(C(=O)NCc4cc(Br)ccc4OC)cc3o2)cc1	21%[57 µM]	nt	1%	-9%	nt	-8%
CN1CCN(C(c2ccc(F)cc2)c2ccc3cccnc3c2O)CC1 (stereo not drawn)	47%	nt	nt	nt	-6	9%
CSc1nc(SCCO)c2sc3nc(-c4ccco4)c4c(c3c2n1)CC(C)(C)OC4	15%	4	nt	32µM*	-5	?
Cc1ccc(C(=O)N2CCN(CCc3ccncc3)CC2)cc1	45%	nt	5%	-16%	nt	-12%
CCN(CC)C(=O)Cn1c(SCC(=O)Nc2ccc(C)c(C)c2)nc2ccccc21	73%	nt	9%	10%	nt	0%
Cc1nnc(-c2cccc(Br)c2)c2cn(-c3ccccc3)nc12	5%	-6	3%	2%	-1	?
OC(CNc1ccccc1)Cn1ccc2ccccc21 (stereo not drawn)	?	3	5%	35µM*	0	4µM*
CCOC(=O)CC(C(=O)OCC)C1CCCCC1=O (stereo not drawn)	nt	nt	4%	nt	nt	nt
Cc1ccc(Nc2nc(NCc3ccco3)nc3nccnc23)cc1	34%	nt	-10%	nt	nt	-7%
Cc1ccccc1CSc1nnc2[nH]c(=O)cc(-c3ccccc3)n12	5%	nt	5%	-1%	nt	-10%
COc1ccc2[nH]c(=O)c(-c3nnn(-c4ccc(Cl)nc4)n3)cc2c1	4%	-3	nt	nt	-4	50µM*
C=CC(=O)Nc1ccc(N(C)c2ccnc(Nc3ccc(N4CCN(C)CC4)cc3)n2)cc1	?	-18	12%	nt	?	35µM*
COc1ccc2sc(SCCCS(=O)(=O)O)[n+](CCCS(=O)(=O)[O-])c2c1	27%	-13	-3%	56µM*	-6	16µM*
CCCc1cc(=O)[nH]c(Nc2ccc(N3CCCCC3)cc2)n1	?	-14	7%	50µM*	-28	50µM*
COC(=O)c1ccc(NC(=O)CCS(=O)(=O)c2ccc(Br)cc2)cc1	-21%	-1	-12%	56µM*!	-13	-28%
O=C(O)CSc1ncnc2c1sc1nc(-c3ccccc3)c3c(c12)CCC3	-34%[57 µM]	nt	5%	50µM*	-14	50µM*
CCCNC(=O)c1nn2c(C(F)(F)F)cc(-c3ccccc3)nc2c1Br	37%	-29	nt	8%	-24	-10%
CCO/C(=C/c1sc2ccc(OC)cc2[n+]1CCCS(=O)(=O)[O-])CC	69%	2	-3%	-10%	-14	23%
Cc1nc2cc(-c3ccccc3)nn2c(C)c1CCC(=O)NCc1cccc(Cl)c1	24%	nt	5%	-8%	nt	-21%
Cc1ccc2[nH]c3c(c2c1)CN(C(=O)CN1CCCCC1)CC3	14%	-6	2%	?	-10	-14%
C/C(=N\Nc1ccccc1[N+](=O)[O-])c1ccc(N2CCOCC2)cc1	10µM*	-9	13%	1µM*	0	?
NCCN1C(=O)S/C(=C\c2ccc3c(c2)OCO3)C1=O	-8%	nt	nt	-17%	0	-6%
CCCn1c(N)c(C(=O)CN(C)CC(=O)Nc2cc(C)ccc2C)c(=O)[nH]c1=O	25%	0	-2%	-5%	-5	-4%
SMILES	HP1b chromo inh	CtBP-E1A inh	TDP1 block	BAZ2B block	Six1-Eya2 inh	JMJD2A Tudor
COc1ccccc1/C=C/c1nc2ccccc2n1C(C)C	205%	nt	nt	150%	nt	120%
CCOC(=O)CN1C(=O)S/C(=C/C=C/c2ccc(N(C)C)cc2)C1=O	13µM*	-12	11%	10µM*	-3	16µM*
C#CCOc1ccc(C2C(C(=O)OC)=C(C)NC3=C2C(=O)c2ccccc23)cc1OCC (stereo not drawn)	?	nt	nt	22µM*	nt	25µM*
COc1ccc(-c2c(C#N)c(SCC(=O)Nc3cccc(Cl)c3)nc(C)c2C(=O)Nc2ccccc2)cc1OC	34%	nt	nt	3%	nt	-13%
CCC(=O)Nc1sc2c(c1C#N)CCC2	-1%	7	2%	-14%	14	89µM*
COc1ccc(S(=O)(=O)N2CCOCC2)cc1NC(=O)c1cccc(-n2cccc2)c1	-25%	-4	nt	?	?	?
Clc1ccc(Cl)c(-c2nc(-c3ccncc3)no2)c1	26%	6	nt	-2%	1	-7%
Cc1[nH]n(-c2ccccc2)c(=O)c1/C=N/NC(=O)c1ccc(O)cc1O	57%	nt	nt	25µM*	-91*	22µM*
CCOc1ccccc1NC(=O)CSc1nc2ccccc2c2nc(CCn3cncc3C)nn12	21%	nt	-1%	56µM*	nt	-26%
O=[N+]([O-])c1ccc(N/N=C\c2cccn2-c2ccccc2)nc1	?	?	13%	?	?	40µM*
COc1ccc(-n2c(-c3ccc(Br)cc3)n[nH]c2=S)cc1	44%	8	nt	-37%	-8	32µM*
O=S(=O)(c1ccccc1)N1CCN(CC(O)COc2ccc3c(c2)CCC3)CC1 (stereo not drawn)	2%	-8	4%	-22%	-2	-24%
CN(C)CCOCCOc1ccccc1-c1ccccc1	?	1	-4%	20µM*	6	2.8µM*
CC1=NN(C(N)=S)C(=O)C1N=Nc1cccc2ccccc12 (stereo not drawn)	nt	nt	10%	40µM*	nt	nt
O=C(COC(=O)Cc1ccc(S(=O)(=O)N2CCOCC2)s1)NCCc1ccccc1	4%	-11	-14%	50µM*	-7	-27%
Cc1cc(=O)[nH]c(N/N=C/C(C)c2ccccc2)n1 (stereo not drawn)	-4%	4	6%	-27%	1	1.1µM*
Cc1cc(C)nc(SCc2nnc(SCC(=O)Nc3nc(-c4ccccc4)cs3)n2-c2ccccc2)n1	-2%	-15	7%	1%	-16	79µM*
Cc1ccccc1OC1=NS(=O)(=O)c2ccccc21	14%	6	3%	-32%	6	?
Clc1ccccc1OCc1nnc2n1CCCCC2	35%	-2	4%	-17%	5	-9%[11.4 µM]
Cc1ccc(NC(=O)C(=O)NCC(c2ccc3c(c2)OCO3)N2CCN(C)CC2)cc1C (stereo not drawn)	11%[57 µM]	nt	-3%	-1%	nt	-11%
CCOc1ccccc1N1CCN(C(=O)c2ccc3[nH]c4c(c3c2)CCCC4)CC1	?	-29	6%	40µM*	?	45µM*

Screening data (PubChem BioAssay)
